The source of these data is PubChem BioAssay (NCI).

Compounds without any hit were thinned out: in the full panel of roughly 79,000, 15% have a hit. Unmarked numbers belong to inactive results. The source made the active and inactive calls. No stated cut-off is given here; in the data, active means growth inhibition above about 70%; inactive means the rest.

A short description of assay [1]: NCI Yeast Anticancer Drug Screen. Data for the rad50 strain (AID 155).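 Further: 0% = growth of vehicle-only cultures of the same strain.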 As to conditions: S. cerevisiae rad50 strain growth inhibition, stronger effect = higher value. An outline of the steps: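 Genetically altered yeast (DNA repair pathway); compound treatment; growth inhibition vs vehicle ctrl.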
The nature of assay [2]: NCI Yeast Anticancer Drug Screen. Data for the mec2-1 strain (AID 157). As to conditions: S. cerevisiae mec2-1 strain, stronger effect = higher value. An outline of the steps:
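Compounds were applied to mec2-1 yeast cells. Their growth was then compared with that of vehicle-treated cultures to give growth inhibition.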

Assay [3] is described as follows: NCI Yeast Anticancer Drug Screen. Data for the sgs1 mgt1 strain (AID 161).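 Further: 0% = growth of cultures given vehicle only.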 As to conditions: S. cerevisiae sgs1 mgt1 strain, stronger effect = higher value. A digest of the protocol:
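Percent growth inhibition was derived by comparing compound-exposed mutant yeast with vehicle-exposed cultures. The strain carries alterations in DNA damage repair.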

Assay [4] is described as follows: NCI Yeast Anticancer Drug Screen. Data for the cln2 rad14 strain (AID 165).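 Further: 0% = growth equal to vehicle treated cultures.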 As to conditions: S. cerevisiae cln2 rad14 strain, stronger effect = higher value. An outline of the steps: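 Strain: cln2 rad14 yeast, altered in cell cycle control and DNA damage repair. Read-out: growth inhibition vs vehicle.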
A short description of assay [5]: NCI Yeast Anticancer Drug Screen. Data for the bub3 strain (AID 167). As to conditions: S. cerevisiae bub3 mutant strain, stronger effect = higher value. A digest of the protocol:
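Yeast carrying a defined mutation is treated with each compound, and growth is compared with that of vehicle-exposed cells to give inhibition.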

Assay [6] is described as follows: NCI Yeast Anticancer Drug Screen. Data for the mlh1 rad18 strain (AID 175). As to conditions: S. cerevisiae mlh1 rad18 strain growth inhibition, stronger effect = higher value. An outline of the steps: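 A repair-deficient yeast strain is exposed to test compound, and growth is scored relative to vehicle-treated controls.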
Where [7] appears, read: at 5.0 µM (retest, dose inferred, filed as 0.5).
Setting [8] is: at 50.0 µM (retest, dose inferred, filed as 5.0).

`CC1=CCC[C@@H]2C1(C)CCC(C)[C@@]2(C)CC1=CC(=O)C=CC1=O` (some centres not stated): the growth inhibition in assay [1] (setting [7]) was 18%; in assay [1] (setting [8]), 95% (active); in assay [1] (at 50.0 µM), 86.1% (active); in assay [2] (setting [7]) it was 27%; in assay [2] (setting [8]), 96% (active); in assay [2] (at 50.0 µM), 89.2% (active). Also, the growth inhibition in assay [3] (setting [7]) is 52%; in assay [3] (setting [8]), 95% (active); in assay [3] (at 50.0 µM) it was 88.8% (active); in assay [4] (setting [7]) it was -12%; in assay [4] (setting [8]), 92% (active); in assay [4] (at 50.0 µM), 85.5% (active). The growth inhibition in assay [5] (setting [7]) is 14%; in assay [5] (setting [8]), 93% (active); in assay [5] (at 50.0 µM), 86.8% (active); in assay [6] (setting [7]), 40%; in assay [6] (setting [8]), 92% (active); in assay [6] (at 50.0 µM), 87% (active).
Take `O=C(OCCC1CCCCC1)c1cc([N+](=O)[O-])cc([N+](=O)[O-])c1`: the growth inhibition is 4% in assay [1] (setting [7]); 79% (active) in assay [1] (setting [8]); 83.1% (active) in assay [1] (at 50.0 µM); 13% in assay [2] (setting [7]); 76% (active) in assay [2] (setting [8]); 75% (active) in assay [2] (at 50.0 µM). The growth inhibition was 10% in assay [3] (setting [7]); 70% (active) in assay [3] (setting [8]); 90.3% (active) in assay [3] (at 50.0 µM); 6% in assay [4] (setting [7]); 71% (active) in assay [4] (setting [8]); 80.5% (active) in assay [4] (at 50.0 µM). Also, the growth inhibition in assay [5] (setting [7]) was 5%; in assay [5] (setting [8]) it was 82% (active); in assay [5] (at 50.0 µM) it was 88.5% (active); in assay [6] (setting [7]), 12%; in assay [6] (setting [8]), 86% (active); in assay [6] (at 50.0 µM), 89.8% (active).
For the molecule `O=C(c1cc2c(C(F)(F)F)onc2c2ccccc12)C(F)(F)F`, the growth inhibition in assay [1] (setting [7]) was -8%; in assay [1] (setting [8]), 5%; in assay [1] (at 50.0 µM), 76.7% (active); in assay [2] (setting [7]), -17%; in assay [2] (setting [8]) it was 9%; in assay [2] (at 50.0 µM) it was 44.9%. Also, the growth inhibition was -8% in assay [3] (setting [7]); -2% in assay [3] (setting [8]); 50.6% in assay [3] (at 50.0 µM); 0% in assay [4] (setting [7]); 28% in assay [4] (setting [8]); 64.8% in assay [4] (at 50.0 µM). Further, the growth inhibition in assay [5] (setting [7]) is 12%; in assay [5] (setting [8]), 42%; in assay [5] (at 50.0 µM) it was 38.9%; in assay [6] (setting [7]) it was 0%; in assay [6] (setting [8]), 26%; in assay [6] (at 50.0 µM), 36.4%.
Consider `COC(=O)c1c(C(N)=O)c(C)n(NC(=O)Nc2ccccc2)c1C`, for which the growth inhibition is 25% in assay [1] (setting [7]); 93% (active) in assay [1] (setting [8]); 96.2% (active) in assay [1] (at 50.0 µM); 24% in assay [2] (setting [7]); 95% (active) in assay [2] (setting [8]); 85.1% (active) in assay [2] (at 50.0 µM). The growth inhibition in assay [3] (setting [7]) was 41%; in assay [3] (setting [8]) it was 94% (active); in assay [3] (at 50.0 µM), 95% (active); in assay [4] (setting [7]) it was 32%; in assay [4] (setting [8]), 91% (active); in assay [4] (at 50.0 µM), 81.4% (active). The growth inhibition in assay [5] (setting [7]) was 37%; in assay [5] (setting [8]), 92% (active); in assay [5] (at 50.0 µM), 86.2% (active); in assay [6] (setting [7]), 63%; in assay [6] (setting [8]), 95% (active); in assay [6] (at 50.0 µM), 87.8% (active).
Regarding `Cc1[nH]n(C(N)=S)c(=O)c1N=Nc1ccc([N+](=O)[O-])cc1`, the growth inhibition in assay [1] (setting [7]) was -19%; in assay [1] (setting [8]) it was 35%; in assay [1] (at 50.0 µM) it was 91.5% (active); in assay [2] (setting [7]), -4%; in assay [2] (setting [8]), 27%; in assay [2] (at 50.0 µM), 51.2%. For the same molecule, the growth inhibition in assay [3] (setting [7]) was -4%; in assay [3] (setting [8]), 66%; in assay [3] (at 50.0 µM) it was 88.2% (active); in assay [4] (setting [7]) it was -13%; in assay [4] (setting [8]), 33%; in assay [4] (at 50.0 µM) it was 7.5%. Further, the growth inhibition was -12% in assay [5] (setting [7]); 54% in assay [5] (setting [8]); 51.8% in assay [5] (at 50.0 µM); -6% in assay [6] (setting [7]); 48% in assay [6] (setting [8]); 93.4% (active) in assay [6] (at 50.0 µM).
On to `O=c1oc(-c2ccc(Cl)cc2[N+](=O)[O-])nc2ccccc12`, for which the growth inhibition in assay [1] (setting [7]) is 16%; in assay [1] (setting [8]), 10%; in assay [1] (at 50.0 µM), 77.2% (active); in assay [2] (setting [7]) it was 17%; in assay [2] (setting [8]), -1%; in assay [2] (at 50.0 µM) it was 63.6%. Besides, the growth inhibition in assay [3] (setting [7]) is 5%; in assay [3] (setting [8]), 6%; in assay [3] (at 50.0 µM) it was 70.3% (active); in assay [4] (setting [7]), 31%; in assay [4] (setting [8]), 5%; in assay [4] (at 50.0 µM) it was 39.2%. Further, the growth inhibition is -6% in assay [5] (setting [7]); 6% in assay [5] (setting [8]); 66.5% in assay [5] (at 50.0 µM); -23% in assay [6] (setting [7]); -13% in assay [6] (setting [8]); 68.5% in assay [6] (at 50.0 µM).
Consider `CCN(CC)CCOc1ccc(/C(C#N)=C/c2ccc3ccccc3c2)cc1`, for which the growth inhibition in assay [1] (setting [7]) is 38%; in assay [1] (setting [8]) it was 99% (active); in assay [1] (at 50.0 µM), 99.5% (active); in assay [2] (setting [7]) it was 30%; in assay [2] (setting [8]), 99% (active); in assay [2] (at 50.0 µM), 99.5% (active). Besides, the growth inhibition in assay [3] (setting [7]) was 73% (active); in assay [3] (setting [8]), 100% (active); in assay [3] (at 50.0 µM) it was 99.2% (active); in assay [4] (setting [7]), 28%; in assay [4] (setting [8]) it was 99% (active); in assay [4] (at 50.0 µM), 99.5% (active). Further, the growth inhibition was 53% in assay [5] (setting [7]); 99% (active) in assay [5] (setting [8]); 99.4% (active) in assay [5] (at 50.0 µM); 35% in assay [6] (setting [7]); 99% (active) in assay [6] (setting [8]); 99.2% (active) in assay [6] (at 50.0 µM).
`CC(SC1=CC(=O)c2c(Cl)ccc(O)c2C1=O)C(=O)O` (configuration not stated): the growth inhibition in assay [1] (setting [7]) was 10%; in assay [1] (setting [8]) it was 13%; in assay [1] (at 50.0 µM), 5.7%; in assay [2] (setting [7]), 2%; in assay [2] (setting [8]), 16%; in assay [2] (at 50.0 µM) it was 1.25%. The growth inhibition in assay [3] (setting [7]) was 22%; in assay [3] (setting [8]), 30%; in assay [3] (at 50.0 µM), -25.1%; in assay [4] (setting [7]) it was -9%; in assay [4] (setting [8]) it was 7%; in assay [4] (at 50.0 µM), -47.5%. For the same molecule, the growth inhibition was 0% in assay [5] (setting [7]); 17% in assay [5] (setting [8]); 6% in assay [5] (at 50.0 µM); 3% in assay [6] (setting [7]); 26% in assay [6] (setting [8]); 8.35% in assay [6] (at 50.0 µM).
As for `CN(C)CCCSc1c2ccccc2nc2cc(NCC(=O)Nc3ccccc3-c3ccccc3NC(=O)CNc3ccc4c(SCCCN(C)C)c5ccccc5nc4c3)ccc12`, the growth inhibition is 53% in assay [1] (setting [7]); 98% (active) in assay [1] (setting [8]); 90.6% (active) in assay [1] (at 50.0 µM); 38% in assay [2] (setting [7]); 99% (active) in assay [2] (setting [8]); 92.5% (active) in assay [2] (at 50.0 µM). Further, the growth inhibition in assay [3] (setting [7]) was 32%; in assay [3] (setting [8]), 98% (active); in assay [3] (at 50.0 µM), 93.3% (active); in assay [4] (setting [7]) it was 30%; in assay [4] (setting [8]), 63%; in assay [4] (at 50.0 µM), 78.3% (active). Also, the growth inhibition in assay [5] (setting [7]) is 39%; in assay [5] (setting [8]), 98% (active); in assay [5] (at 50.0 µM), 91.5% (active); in assay [6] (setting [7]) it was 41%; in assay [6] (setting [8]), 98% (active); in assay [6] (at 50.0 µM) it was 90.7% (active).
